The campaign covered roughly 1,400 compounds. About 350 (25%) were called active. About 2% were inconclusive and are not listed. How the calls were made is not given here. These entries were drawn from the full list. Measured potencies and affinities stand elsewhere.
Experiment: inhibitors of Clostridioides difficile proliferation – 4-point retest, confirmation (AID 1224921);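 further: plate controls were DMSO wells for no effect and levofloxacin 16 µg/mL wells for full effect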
Details: Clostridioides difficile clinical isolate growth, OD600, 24 h, hits give low values; at 30 µM unless noted

Max activity, inactive:
CC(C)(C)[S@](=O)N1Cc2cc(C(=O)NCc3ccc4c(c3)OCO4)nc(-c3cccc(-c4cccnc4)c3)c2[C@@H]1CCO 32.4% [at 35 µM]
O=C(C[C@@H]1C=C[C@@H](NC(=O)CCN2CCCCC2)[C@H](CO)O1)Nc1ccc(-c2ccccc2)cc1 21.5%
CC(C)c1cn(CC[C@@H]2CC[C@H](NS(=O)(=O)c3ccc(F)cc3)[C@H](CO)O2)nn1 -12.5%
N#C[C@@H]1[C@H](c2ccccc2)[C@H](CO)N1S(=O)(=O)c1ccc(-c2ccccc2)cc1 15.3%
C[C@@H]1CN([C@@H](C)CO)C(=O)c2cc(C3=CCCCC3)cnc2O[C@@H]1CN(C)C(=O)c1cccc(F)c1 24.7%
C[C@H](NC(=O)C[C@@H]1C[C@@H]2c3cc(NC(=O)CC4CC4)ccc3O[C@@H]2[C@H](CO)O1)c1ccccc1 8.12% [at 35 µM]
O=C(C[C@H]1C[C@H]2c3cc(NC(=O)Nc4ccc(C(F)(F)F)cc4)ccc3O[C@H]2[C@@H](CO)O1)NCc1ccc(Cl)cc1 -6.14% [at 7.5 µM]
CO[C@@H]1CN(C)C(=O)c2cc(NC(=O)Nc3c(C)noc3C)ccc2OC[C@@H](C)N(C(=O)Nc2cccc(Cl)c2)C[C@H]1C 14.7%
C[C@@H]1CN([C@H](C)CO)C(=O)c2cccc(NC(=O)Nc3ccc(C(F)(F)F)cc3)c2O[C@H]1CN(C)C(=O)NC1CCCCC1 34.6%
CC(C)NC(=O)N(C)C[C@H]1Oc2c(NC(=O)Nc3ccc(C(F)(F)F)cc3)cccc2C(=O)N([C@@H](C)CO)C[C@H]1C 34.2% [at 8 µM]
C[C@H](CO)N1C[C@H](C)[C@@H](CN(C)C(=O)NC2CCCCC2)Oc2c(NC(=O)Nc3ccc(C(F)(F)F)cc3)cccc2C1=O 28.8%
C[C@H](CO)N1C[C@H](C)[C@@H](CN(C)C(=O)NC2CCCCC2)Oc2c(NC(=O)Nc3ccc(F)cc3)cccc2C1=O 20.1%
Cc1ccc(-c2cnc3c(c2)C(=O)N([C@@H](C)CO)C[C@@H](C)[C@@H](CN(C)C(=O)c2cccc(F)c2)O3)cc1 28.4%
CC(C)[C@H](C)NC(=O)N(C)C[C@@H]1OCc2ccccc2-c2ccccc2C(=O)N([C@@H](C)CO)C[C@H]1C -10.9% [at 1.95 µM]
CO[C@H]1CN(C)C(=O)c2ccc(NS(=O)(=O)c3ccc(C)cc3)cc2OC[C@@H](C)N(C(=O)NC(C)C)C[C@H]1C 6.95%
C[C@@H]1CN([C@H](C)CO)S(=O)(=O)c2ccc(C#CCC3CCCC3)cc2O[C@@H]1CN(C)C(=O)CC1CC1 36.7%
Cc1noc(C)c1NC(=O)N[C@@H]1CC[C@H](CC(=O)Nc2ccc(-c3ccccc3)cc2)O[C@@H]1CO 42%
CCN1C[C@@H](C)[C@H](OC)CN(C)C(=O)c2cc(NC(=O)NC(C)C)ccc2OC[C@H]1C 16.9%
CC(C)CC#Cc1ccc2c(c1)O[C@H](CN(C)Cc1cccnc1)[C@H](C)CN([C@@H](C)CO)S2(=O)=O 26.5%
N#C[C@H]1[C@H](c2ccc(C#Cc3ccccc3F)cc2)[C@@H](CO)N1C(=O)C1CCCCC1 15.2% [at 1.95 µM]
CCC(=O)Nc1ccc2c(c1)OC[C@@H](C)N(Cc1ccccc1)C[C@H](C)[C@@H](OC)CN(C)C2=O 21.5%
COc1ccc(CN(C)C[C@@H]2OCCCC[C@@H](C)Oc3ccc(NC(=O)Nc4ccc(C(F)(F)F)cc4)cc3C(=O)N([C@H](C)CO)C[C@H]2C)cc1 35.6% [at 8 µM]
COc1ccc(CN(C)C[C@H]2OCCCC[C@@H](C)Oc3ccc(NC(=O)Nc4ccc(C(F)(F)F)cc4)cc3C(=O)N([C@@H](C)CO)C[C@H]2C)cc1 38.8% [at 1.95 µM]
COc1ccc(CN(C)C[C@@H]2OCCCC[C@H](C)Oc3ccc(NC(=O)Nc4ccc(C(F)(F)F)cc4)cc3C(=O)N([C@@H](C)CO)C[C@H]2C)cc1 21.3% [at 8 µM]
COc1ccc(CN(C)C[C@H]2OCCCC[C@H](C)Oc3ccc(NC(=O)Nc4ccc(C(F)(F)F)cc4)cc3C(=O)N([C@H](C)CO)C[C@H]2C)cc1 38.6% [at 1.95 µM]
COc1ccc(CN(C)C[C@@H]2OCCCC[C@H](C)Oc3ccc(NC(=O)Nc4ccc(F)cc4)cc3C(=O)N([C@@H](C)CO)C[C@H]2C)cc1 23.6%
COc1ccc(CN(C)C[C@H]2OCCCC[C@H](C)Oc3ccc(NC(=O)Nc4ccc(C(F)(F)F)cc4)cc3C(=O)N([C@H](C)CO)C[C@@H]2C)cc1 35.8%
COc1cccc(C#Cc2ccc([C@H]3[C@@H](CO)N(C(=O)C4CC4)[C@H]3C#N)cc2)c1 19.6%
CO[C@@H]1CN(C)C(=O)c2cc(NC(=O)c3ccccc3)ccc2OC[C@H](C)N(C)C[C@H]1C 6.89% [at 8 µM]
CO[C@@H]1CN(C)C(=O)c2cc(NS(=O)(=O)c3cn(C)cn3)ccc2OC[C@@H](C)N(Cc2cccc(Cl)c2)C[C@H]1C 31.5%
C[C@H](CO)N1C[C@H](C)[C@@H](CN(C)C(=O)NC2CCCCC2)Oc2c(NC(=O)Nc3cccc4ccccc34)cccc2C1=O 61.2%
C[C@@H]1CCCCO[C@@H](CN(C)Cc2ccc3c(c2)OCO3)[C@H](C)CN([C@H](C)CO)C(=O)c2cc(NC(=O)Nc3ccc(F)cc3)ccc2O1 18%
CCCN1C[C@@H](C)[C@H](OC)CN(C)C(=O)c2cc(NC(=O)Nc3cccc(OC)c3)ccc2OC[C@H]1C -7.34% [at 1.95 µM]
CCCN1C[C@@H](C)[C@H](OC)CN(C)C(=O)c2ccc(NC(=O)Nc3c(C)noc3C)cc2OC[C@@H]1C 21.5%
CCCN1C[C@@H](C)[C@H](OC)CN(C)C(=O)c2ccc(NC(=O)CC)cc2OC[C@@H]1C 3.36%
COc1ccc(NC(=O)Nc2ccc3c(c2)[C@@H]2C[C@@H](CC(=O)NCc4ccccc4F)O[C@H](CO)[C@@H]2O3)cc1 -14.3%
C[C@@H]1CN([C@@H](C)CO)C(=O)c2cccc(NS(=O)(=O)c3ccc(Cl)cc3)c2O[C@@H]1CN(C)Cc1ccc(C(F)(F)F)cc1 20.4% [at 1.95 µM]
COc1ccc(CN(C)C[C@H]2OCCCC[C@@H](C)Oc3ccc(NC(=O)Nc4ccc5c(c4)OCO5)cc3C(=O)N([C@H](C)CO)C[C@H]2C)cc1 17.6%
CCCN(C)C[C@H]1OCCCC[C@H](C)Oc2ccc(NS(=O)(=O)c3c(C)noc3C)cc2C(=O)N([C@@H](C)CO)C[C@@H]1C 19% [at 8 µM]
COc1ccc(CN(C)C[C@H]2OCCCC[C@H](C)Oc3ccc(NC(=O)Nc4ccc5c(c4)OCO5)cc3C(=O)N([C@H](C)CO)C[C@H]2C)cc1 21.6%
C[C@H](CO)N1C[C@H](C)[C@@H](CN(C)Cc2ccc3c(c2)OCO3)OCCCC[C@H](C)Oc2ccc(NC(=O)Nc3ccc4c(c3)OCO4)cc2C1=O 12.4%
C[C@@H]1CCCCO[C@@H](CN(C)Cc2ccc3c(c2)OCO3)[C@H](C)CN([C@@H](C)CO)C(=O)c2cc(NC(=O)Nc3ccc4c(c3)OCO4)ccc2O1 14.9%
Cc1ccc(S(=O)(=O)Nc2ccc3c(c2)C(=O)N([C@H](C)CO)C[C@@H](C)[C@H](CN(C)Cc2ccc(Cl)c(Cl)c2)OCCCC[C@H](C)O3)cc1 39% [at 1.95 µM]
C[C@@H]1CN([C@@H](C)CO)C(=O)c2cc(NC(=O)Nc3ccc(F)cc3)ccc2O[C@@H](C)CCCCO[C@H]1CN(C)Cc1ccc2c(c1)OCO2 20.9%
Cc1ccc(S(=O)(=O)Nc2ccc3c(c2)C(=O)N([C@@H](C)CO)C[C@H](C)[C@@H](CN(C)Cc2ccc(Cl)c(Cl)c2)OCCCC[C@@H](C)O3)cc1 8.85%
C[C@@H]1CN([C@@H](C)CO)C(=O)Cc2cc(NS(C)(=O)=O)ccc2O[C@H]1CN(C)Cc1ccccc1 38.5% [at 35 µM]
N#C[C@H]1[C@@H](c2ccccc2)[C@@H](CO)N1S(=O)(=O)c1ccc(-c2ccccc2)cc1 40.9%
Cc1ccc(-c2cnc3c(c2)C(=O)N([C@@H](C)CO)C[C@H](C)[C@@H](CN(C)C(=O)c2ccccc2)O3)cc1 -9.22% [at 0.5 µM]
CN(C)CC(=O)N[C@H]1C=C[C@H](CC(=O)NCCN2CCCCC2)O[C@@H]1CO 12.7% [at 8 µM]
N#C[C@H]1[C@@H](c2ccc(-c3ccccc3)cc2)[C@@H](CO)N1C(=O)Cc1ccncc1 13.6%
CCC(=O)N[C@@H]1C=C[C@@H](CC(=O)OC)O[C@H]1CO -12.2% [at 8 µM]
C[C@@H]1CN([C@H](C)CO)S(=O)(=O)c2ccc(C#CCC3CCCC3)cc2O[C@@H]1CN(C)C(=O)c1ccccn1 46.2% [at 8 µM]
C[C@@H]1CN([C@H](C)CO)C(=O)c2cccc(N(C)C)c2O[C@H]1CN(C)Cc1ccc(C(F)(F)F)cc1 26.1%
CO[C@H]1CN(C)C(=O)c2ccc(NC(=O)c3ccc(F)cc3)cc2OC[C@@H](C)N(C(=O)CN(C)C)C[C@H]1C -10.6% [at 1.95 µM]
C[C@H]1CCCCO[C@@H](CN(C)CC2CCCCC2)[C@@H](C)CN([C@@H](C)CO)C(=O)c2cc(NC(=O)Nc3cccc4ccccc34)ccc2O1 27.7% [at 8 µM]
C[C@H](CO)N1C[C@H](C)[C@@H](CN(C)CC2CCCCC2)OCCCC[C@H](C)Oc2ccc(NC(=O)Nc3cccc4ccccc34)cc2C1=O 21.6%
C[C@@H]1CCCCO[C@H](CN(C)CC2CCCCC2)[C@@H](C)CN([C@H](C)CO)C(=O)c2cc(NC(=O)Nc3cccc4ccccc34)ccc2O1 12.9% [at 8 µM]
C[C@@H]1CCCCO[C@H](CN(C)CC2CCCCC2)[C@H](C)CN([C@@H](C)CO)C(=O)c2cc(NC(=O)Nc3cccc4ccccc34)ccc2O1 -10.7%
